Assay results from ChEMBL document CHEMBL1961873, “Compounds: GSK PKIS; Assays: Nanosyn kinase panel” (2012).

How the values were obtained:
[1] = biological target: Tyrosine-protein kinase CSK (Homo sapiens) (UniProt P41240); conditions: at 1 µM;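 further: each value is an averaged inhibition reading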
[2] = biological target: T1, Discoidin domain-containing receptor 2 (Homo sapiens) (UniProt Q16832); conditions: at 0.1 µM
T1 sequence (whole entry): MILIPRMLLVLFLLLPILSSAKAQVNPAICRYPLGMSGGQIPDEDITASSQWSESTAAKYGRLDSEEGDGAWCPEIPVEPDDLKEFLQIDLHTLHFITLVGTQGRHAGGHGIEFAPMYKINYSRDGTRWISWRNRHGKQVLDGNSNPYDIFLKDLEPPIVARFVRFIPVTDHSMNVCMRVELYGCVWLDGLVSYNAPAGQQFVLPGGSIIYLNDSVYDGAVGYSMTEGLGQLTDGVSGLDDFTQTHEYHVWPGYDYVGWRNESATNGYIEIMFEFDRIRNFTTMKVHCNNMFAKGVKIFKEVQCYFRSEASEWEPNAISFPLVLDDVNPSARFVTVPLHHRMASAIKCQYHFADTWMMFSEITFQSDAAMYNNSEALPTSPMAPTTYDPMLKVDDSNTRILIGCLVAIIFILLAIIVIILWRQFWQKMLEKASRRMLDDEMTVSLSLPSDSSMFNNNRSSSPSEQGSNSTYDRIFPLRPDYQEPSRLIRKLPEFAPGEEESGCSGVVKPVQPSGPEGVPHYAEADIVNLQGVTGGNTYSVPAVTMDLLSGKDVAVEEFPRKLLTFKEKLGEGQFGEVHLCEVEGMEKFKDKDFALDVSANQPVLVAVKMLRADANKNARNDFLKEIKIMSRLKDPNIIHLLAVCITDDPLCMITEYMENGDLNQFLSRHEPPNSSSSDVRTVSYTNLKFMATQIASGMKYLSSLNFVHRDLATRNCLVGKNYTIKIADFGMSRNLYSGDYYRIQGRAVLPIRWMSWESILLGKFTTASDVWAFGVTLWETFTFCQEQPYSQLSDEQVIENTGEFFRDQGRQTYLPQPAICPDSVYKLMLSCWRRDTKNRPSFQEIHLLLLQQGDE

[3] = biological target: T1, Discoidin domain-containing receptor 2 (Homo sapiens); conditions: at 1 µM
[4] = biological target: Epidermal growth factor receptor (Homo sapiens) (UniProt P00533); conditions: at 0.1 µM
[5] = biological target: Epidermal growth factor receptor (Homo sapiens) (UniProt P00533); conditions: at 1 µM
[6] = tested on: Epidermal growth factor receptor (Homo sapiens), P00533 [L858R]; conditions: at 0.1 µM
Sequence of Epidermal growth factor receptor (Homo sapiens), P00533 [L858R] (P00533 whole entry L858R): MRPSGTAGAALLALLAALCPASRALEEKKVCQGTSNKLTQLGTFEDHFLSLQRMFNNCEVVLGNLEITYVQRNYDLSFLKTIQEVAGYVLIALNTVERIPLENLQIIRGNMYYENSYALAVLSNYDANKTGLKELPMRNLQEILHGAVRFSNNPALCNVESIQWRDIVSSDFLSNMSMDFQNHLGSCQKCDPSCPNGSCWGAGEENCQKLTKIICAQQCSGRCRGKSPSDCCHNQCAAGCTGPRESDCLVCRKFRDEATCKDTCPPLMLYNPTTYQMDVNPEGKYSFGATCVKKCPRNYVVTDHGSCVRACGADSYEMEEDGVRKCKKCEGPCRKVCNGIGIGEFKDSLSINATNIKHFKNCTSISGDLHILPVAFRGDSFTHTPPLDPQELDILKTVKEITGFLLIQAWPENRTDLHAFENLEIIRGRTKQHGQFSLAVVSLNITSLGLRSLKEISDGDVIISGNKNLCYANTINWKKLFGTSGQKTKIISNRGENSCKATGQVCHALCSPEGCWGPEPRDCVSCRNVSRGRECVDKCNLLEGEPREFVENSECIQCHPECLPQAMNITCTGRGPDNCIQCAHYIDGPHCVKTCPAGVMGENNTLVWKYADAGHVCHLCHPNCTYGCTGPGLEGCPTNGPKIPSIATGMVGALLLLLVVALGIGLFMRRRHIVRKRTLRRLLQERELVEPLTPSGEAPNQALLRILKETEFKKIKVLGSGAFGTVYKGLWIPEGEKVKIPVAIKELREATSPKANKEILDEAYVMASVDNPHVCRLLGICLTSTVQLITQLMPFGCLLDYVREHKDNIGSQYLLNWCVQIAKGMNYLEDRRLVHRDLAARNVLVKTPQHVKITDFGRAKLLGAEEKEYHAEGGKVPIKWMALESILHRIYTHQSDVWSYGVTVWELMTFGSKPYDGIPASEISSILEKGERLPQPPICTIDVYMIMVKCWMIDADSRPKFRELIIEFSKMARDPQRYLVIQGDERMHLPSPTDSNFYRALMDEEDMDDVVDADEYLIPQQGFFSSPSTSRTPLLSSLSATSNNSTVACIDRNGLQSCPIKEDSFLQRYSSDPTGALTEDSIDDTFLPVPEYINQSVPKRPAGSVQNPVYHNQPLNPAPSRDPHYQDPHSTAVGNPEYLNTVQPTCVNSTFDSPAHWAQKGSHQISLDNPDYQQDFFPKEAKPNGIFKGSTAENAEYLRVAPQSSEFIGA

[7] = tested on: Epidermal growth factor receptor (Homo sapiens), P00533 [L858R]; conditions: at 1 µM
[8] = tested on: Epidermal growth factor receptor (Homo sapiens), P00533 [L861Q]; conditions: at 0.1 µM
Sequence of Epidermal growth factor receptor (Homo sapiens), P00533 [L861Q] (P00533 whole entry L861Q): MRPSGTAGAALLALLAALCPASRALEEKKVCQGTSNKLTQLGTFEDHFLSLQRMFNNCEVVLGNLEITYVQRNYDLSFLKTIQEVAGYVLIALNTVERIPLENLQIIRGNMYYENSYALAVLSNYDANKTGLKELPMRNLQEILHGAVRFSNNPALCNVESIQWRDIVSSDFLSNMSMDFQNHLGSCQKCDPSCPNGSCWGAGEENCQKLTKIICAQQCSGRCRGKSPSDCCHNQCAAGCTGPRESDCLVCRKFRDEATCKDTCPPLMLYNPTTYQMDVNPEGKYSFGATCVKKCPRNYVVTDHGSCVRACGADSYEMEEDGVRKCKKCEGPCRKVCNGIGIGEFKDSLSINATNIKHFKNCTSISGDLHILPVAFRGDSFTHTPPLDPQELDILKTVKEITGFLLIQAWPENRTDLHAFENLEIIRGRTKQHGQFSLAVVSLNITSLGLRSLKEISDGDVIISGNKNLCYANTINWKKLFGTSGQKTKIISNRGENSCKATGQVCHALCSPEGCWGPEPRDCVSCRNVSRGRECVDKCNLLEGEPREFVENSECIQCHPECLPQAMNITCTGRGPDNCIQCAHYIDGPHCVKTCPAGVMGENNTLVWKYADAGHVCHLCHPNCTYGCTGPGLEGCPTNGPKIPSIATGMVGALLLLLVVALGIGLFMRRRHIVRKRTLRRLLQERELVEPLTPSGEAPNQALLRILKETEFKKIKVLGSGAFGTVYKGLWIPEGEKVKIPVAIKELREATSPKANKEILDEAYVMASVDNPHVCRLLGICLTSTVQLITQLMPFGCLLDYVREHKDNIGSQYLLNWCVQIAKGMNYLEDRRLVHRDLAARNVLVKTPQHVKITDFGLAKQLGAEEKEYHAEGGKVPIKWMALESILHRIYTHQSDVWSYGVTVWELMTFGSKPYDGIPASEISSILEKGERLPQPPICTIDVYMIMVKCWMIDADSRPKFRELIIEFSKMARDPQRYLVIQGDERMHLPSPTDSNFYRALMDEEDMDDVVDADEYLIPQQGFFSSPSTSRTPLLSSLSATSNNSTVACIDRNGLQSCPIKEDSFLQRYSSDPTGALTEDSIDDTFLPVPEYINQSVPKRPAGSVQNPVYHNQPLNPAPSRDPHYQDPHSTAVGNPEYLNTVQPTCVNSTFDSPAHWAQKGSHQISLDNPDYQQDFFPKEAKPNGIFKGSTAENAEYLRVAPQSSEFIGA

[9] = tested on: Epidermal growth factor receptor (Homo sapiens), P00533 [L861Q]; conditions: at 1 µM
[10] = tested on: Epidermal growth factor receptor (Homo sapiens), P00533 [T790M]; conditions: at 0.1 µM
Sequence of Epidermal growth factor receptor (Homo sapiens), P00533 [T790M] (P00533 whole entry T790M): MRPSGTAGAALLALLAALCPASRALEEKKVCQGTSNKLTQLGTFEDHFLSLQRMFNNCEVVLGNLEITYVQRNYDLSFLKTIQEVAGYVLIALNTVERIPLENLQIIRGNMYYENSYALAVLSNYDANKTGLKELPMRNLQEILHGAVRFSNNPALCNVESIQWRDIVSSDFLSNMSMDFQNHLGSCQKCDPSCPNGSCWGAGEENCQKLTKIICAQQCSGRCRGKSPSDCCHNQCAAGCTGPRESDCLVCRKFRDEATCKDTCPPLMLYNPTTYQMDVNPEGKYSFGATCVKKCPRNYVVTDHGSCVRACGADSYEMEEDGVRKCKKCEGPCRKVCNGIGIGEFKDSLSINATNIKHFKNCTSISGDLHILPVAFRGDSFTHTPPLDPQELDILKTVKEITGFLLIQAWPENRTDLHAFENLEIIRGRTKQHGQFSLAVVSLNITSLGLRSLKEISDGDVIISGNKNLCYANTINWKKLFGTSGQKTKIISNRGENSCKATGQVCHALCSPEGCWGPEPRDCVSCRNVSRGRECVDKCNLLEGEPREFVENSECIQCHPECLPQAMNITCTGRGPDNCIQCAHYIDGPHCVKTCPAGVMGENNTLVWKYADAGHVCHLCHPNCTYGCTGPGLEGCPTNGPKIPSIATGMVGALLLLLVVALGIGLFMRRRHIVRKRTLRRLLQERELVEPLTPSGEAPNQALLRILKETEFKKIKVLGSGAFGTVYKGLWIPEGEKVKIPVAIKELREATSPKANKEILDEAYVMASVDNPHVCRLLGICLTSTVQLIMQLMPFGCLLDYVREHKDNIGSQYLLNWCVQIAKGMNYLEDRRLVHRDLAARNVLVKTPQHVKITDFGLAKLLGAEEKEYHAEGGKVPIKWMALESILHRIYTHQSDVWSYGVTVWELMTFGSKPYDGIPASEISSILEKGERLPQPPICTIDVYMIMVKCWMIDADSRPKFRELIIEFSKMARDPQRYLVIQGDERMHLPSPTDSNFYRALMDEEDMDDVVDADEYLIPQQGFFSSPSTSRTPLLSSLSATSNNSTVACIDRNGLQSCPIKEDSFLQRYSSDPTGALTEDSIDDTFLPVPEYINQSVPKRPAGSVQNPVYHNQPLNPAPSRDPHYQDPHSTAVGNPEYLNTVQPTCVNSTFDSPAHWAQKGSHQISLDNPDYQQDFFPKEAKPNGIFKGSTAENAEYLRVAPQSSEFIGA

Sequence of Tyrosine-protein kinase CSK (Homo sapiens) (P41240 2-450 limits assumed): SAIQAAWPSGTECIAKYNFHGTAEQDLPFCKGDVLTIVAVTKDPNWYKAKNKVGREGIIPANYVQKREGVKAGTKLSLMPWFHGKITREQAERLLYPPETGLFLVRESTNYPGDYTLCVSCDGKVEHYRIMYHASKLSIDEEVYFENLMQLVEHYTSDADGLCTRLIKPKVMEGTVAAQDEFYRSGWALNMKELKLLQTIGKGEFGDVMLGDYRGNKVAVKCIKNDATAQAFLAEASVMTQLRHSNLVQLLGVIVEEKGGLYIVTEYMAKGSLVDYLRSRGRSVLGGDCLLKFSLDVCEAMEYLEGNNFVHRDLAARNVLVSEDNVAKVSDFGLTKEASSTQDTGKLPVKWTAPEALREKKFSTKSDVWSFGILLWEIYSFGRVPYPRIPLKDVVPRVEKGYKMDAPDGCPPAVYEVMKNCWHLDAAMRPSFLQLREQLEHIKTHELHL

Compound	inhibition [1] [%]	inhibition [2] [%]	inhibition [3] [%]	inhibition [4] [%]	inhibition [5] [%]	inhibition [6] [%]	inhibition [7] [%]	inhibition [8] [%]	inhibition [9] [%]	inhibition [10] [%]
COc1ccc(-c2cc3c(N)ncnc3o2)cc1	-0.98	-0.42	0.02	0.82	2	0.82	-0.02	-0.61	-1.15	-2.23
Cc1ccc(O)cc1Nc1ccnc2cc(-c3ccccn3)ccc12	57.1	20.3	74	57.7	91.9	88.8	97.8	59.8	91.9	5.49
FC(F)(F)c1cccc(-c2nn3ncccc3c2-c2ccnc(Nc3ccc4c(c3)OCCO4)n2)c1	4.25	1.27	16.5	5.52	45.3	5.51	55.7	8.83	33.4	2.2
CCCN(CCS(C)(=O)=O)Cc1ccc(-c2ccc3ncnc(Nc4ccc(OCc5cccc(F)c5)c(Cl)c4)c3c2)o1	5.5	1.06	1.68	77.6	78.4	53.4	95	53	88.2	2.23
COc1cccc(-n2ncc3c(N/N=C/c4ccc(F)cc4)ncnc32)c1	11.4	1.69	4.36	0.53	7.92	11.6	34.9	5.16	12	1.96
O=C(O[C@H]1CN[C@H](C#Cc2cc3ncnc(Nc4ccc(Cc5ccccc5)cc4)c3s2)C1)N1CCOCC1	2.39	-1.8	-1.26	27.8	69.9	1.68	11.4	15.1	26.9	1.18
c1cc(-c2cnn3nc(N4CCOCC4)ccc23)nc(NC2CC2)n1	5.31	1.38	3.9	4.04	6.33	5.72	2.16	3.88	2.28	2.15
NS(=O)(=O)c1ccc(N/N=C2\C(=O)Nc3ccc4ncccc4c32)cc1	9.03	0.92	6.09	0.87	6.7	1.35	2.75	1.5	-1.33	1.15
COc1cc(N2CCN(C(C)C)CC2)ccc1Nc1nc(Nc2ccc(F)cc2C(N)=O)c2cc[nH]c2n1	0.44	0.99	0.35	5.2	–	1.78	39.2	3.8	23.1	26.4
CS(=O)(=O)CCNCc1coc(-c2ccc3ncnc(Nc4ccc(OCc5ccccc5)cc4)c3c2)c1	5.24	1.75	1.8	80.3	92.2	30.6	82.5	39.1	76	2.61
CCN(CC)S(=O)(=O)c1ccc(OC)c(Nc2ncc(-c3ccccc3)o2)c1	5.35	7.09	17.5	3.51	3.96	4.33	11.6	3.42	2.22	1.36
CCNC(=O)O[C@H]1CN[C@H](C#Cc2cc3ncnc(Nc4ccc(OCc5cccc(F)c5)c(Cl)c4)c3s2)C1	7.41	2.66	1.39	86.6	98	32.5	81	37.6	67	2.9
CN1CCC(n2cnc(-c3ccc(F)cc3)c2-c2ccnc(Nc3ccccc3)n2)CC1	6.08	-0.08	0.85	9.04	46.6	37	84.8	9.58	51.3	1.19
Clc1ccc(-c2nn3ncccc3c2-c2ccnc(Nc3ccccc3)n2)cc1	5.89	3	76.7	13.2	61.7	43.5	87.6	12	58.5	1.98
CCN1CCC(CC(=O)Nc2n[nH]c3nnc(-c4cccc(F)c4F)cc23)CC1	4.47	1.59	1.68	-0.65	2.31	-0.92	3.4	0.65	-0.91	-0.06
COc1cc(/C=N/Nc2ncnc3[nH]ncc23)ccc1O	24.9	1.42	2.31	2.77	8.71	4.32	7.89	2.91	4.72	1.39
CCn1c(-c2nonc2N)nc2c(C#CC(C)(C)O)nc(OC[C@H](N)c3ccccc3)cc21	2.13	1.12	1.65	2.01	13.4	1.93	1.86	-0.13	2.36	1.22

Compound	inhibition [1] [%]	inhibition [2] [%]	inhibition [3] [%]	inhibition [4] [%]	inhibition [5] [%]	inhibition [6] [%]	inhibition [7] [%]	inhibition [8] [%]	inhibition [9] [%]	inhibition [10] [%]
CC(=O)NCc1cccc(C#Cc2cncnc2Nc2ccc(OCc3cccc(F)c3)c(Cl)c2)c1	-2.55	1.32	1.46	61.2	75.8	10.4	54.2	24	42.1	-1.44
CC(C)(CO)CNC(=O)c1ccc2c(c1)/C(=N/Nc1ccc(S(N)(=O)=O)cc1)C(=O)N2	-0.3	-1.82	3.39	5.33	5.03	-3.09	-0.53	-0.63	-0.88	-1.56
CNC(=O)c1cncc(/C=C/c2ccccc2Cl)c1	6	-0.31	6.62	2.35	6.18	1.57	10.9	1.06	7.25	-0.23
NC(=O)c1sc(-n2cnc3ccc(C(F)(F)F)cc32)cc1OCc1ccccc1Br	4.85	1.6	0.21	0	-1.55	1.72	4.51	4.73	1.73	2.11
COc1ccc(-c2nn3ncccc3c2-c2ccnc(Nc3ccc4c(c3)OCCO4)n2)cc1	2.25	17.7	79.8	0.51	34.1	8.22	57.4	5.78	34.3	0.7
COC(=O)c1sc(-n2cnc3cc(OC)c(OC)cc32)cc1OCc1ccccc1C(F)(F)F	0.42	2.46	2.44	-0.33	2.22	1.6	6.95	3.31	0.15	1.36
COc1cc2c(cc1Nc1nc(Nc3ccsc3C(N)=O)c3cc[nH]c3n1)N(C(=O)CN(C)C)CCC2(C)C	0.65	4.88	1.72	1.56	9.19	5.69	33.1	1.86	14.5	26.6
COC(=O)Nc1nc2ccc(Oc3ccc(NC(=O)Nc4cccc(Cl)c4)cc3)cc2[nH]1	5.95	84.2	85.2	3.42	7.64	-0.65	2.43	-0.21	-0.8	-1.18
CS(=O)(=O)CCNCc1ccc(-c2ccc3ncnc(Nc4ccc(OCc5ccccc5)c(C(F)(F)F)c4)c3c2)o1	3.7	1.76	1.84	12.5	71.2	9.52	50.1	17.8	41.7	2.35
Cc1cccc(Nc2ncc(-c3ccccc3)o2)c1	0.89	0.22	0.44	2.11	2.82	0.79	2.98	-0.45	1.8	0.73
CCCN1CCC(c2ccc(Nc3nc(Nc4cc(F)ccc4C(N)=O)c4cc[nH]c4n3)c(OC)c2)CC1	6.03	0.6	3.39	8.69	40.3	5.44	46.4	6.31	28.4	30.4
COc1cccc(-c2c[nH]c3c(N/N=C/c4ccncc4)ncnc23)c1	17.3	3.82	14.8	7.02	41.9	30.4	82.3	8.35	45.4	1.02
CCc1nn2ncccc2c1-c1ccnc(NC2CC2)n1	1.97	1.02	1.6	2.78	4.33	1.84	0.95	1.81	2.47	1.44
O=C(Nc1n[nH]c2cc(-c3ccc(F)cc3)ccc12)C1CC1	5.61	2.28	1.71	-1.79	4.27	0.24	4.19	1.33	2.33	1.54
Fc1cccc(COc2ccc(Nc3ncnc4sc(-c5ccco5)cc34)cc2Cl)c1	2.56	3.86	4.41	71.9	81.9	15.2	54.8	30.2	51	1.83
COc1cc(Nc2nccc(Nc3ccc4c(C)n[nH]c4c3)n2)cc(OC)c1OC	67.9	9.87	43.1	8	22.2	3.36	29.9	2.9	15.6	1.4
